eIF4H inh: inhibitors of RNA binding by human eIF4H; eIF4H fluorescence polarization binding assay; Q15056; 290,000 tested, 0.94% active; inhibition, % at 35 µM; AID 2012;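 note: calls also rest on retests at 20 µM and on dose response follow-up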
PABP FP inh: blocks human PABP binding to poly(A) RNA. P11940. inhibition, % at 35 µM. 290,000 tested, 1% active. fluorescence polarization;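 note: calls also rest on retests at 20 µM and on dose response follow-up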
ALR inh: human ALR oxidase inhibition via reduced H2O2; P55789; purified ALR, DTT oxidation, H2O2 HRP-luminol luminescence; inhibition, % (no concentration beside the values); 290,000 tested, 3.8% active; AID 485317;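 active = mean replicate inhibition above about 79%, with every replicate also reaching it, limit read from the data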
Target sequence (P55789 whole entry, looked up): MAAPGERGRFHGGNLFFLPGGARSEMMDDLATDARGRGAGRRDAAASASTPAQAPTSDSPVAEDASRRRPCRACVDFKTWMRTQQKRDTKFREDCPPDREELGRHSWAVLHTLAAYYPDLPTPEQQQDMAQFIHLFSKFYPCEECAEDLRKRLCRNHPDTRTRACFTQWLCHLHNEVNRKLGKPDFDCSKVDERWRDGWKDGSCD
SUMO HTRF inh: SUMOylation inhibition. HTRF SUMOylation assay, SAE1/SAE2 + UBC9, in vitro. P63279. AID 2006. inhibition, % at 35 µM. 290,000 tested, 0.36% active; in the data active = inhibition above about 50%, passing the limit was not always enough
Target sequence (P63279 whole entry, looked up): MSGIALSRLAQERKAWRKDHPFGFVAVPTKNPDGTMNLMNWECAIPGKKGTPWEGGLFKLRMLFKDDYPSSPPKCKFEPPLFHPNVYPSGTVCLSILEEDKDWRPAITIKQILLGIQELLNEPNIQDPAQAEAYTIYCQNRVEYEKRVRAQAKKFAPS
Efflux pump mplx: inhibitors of Candida antifungal efflux pumps expressed in yeast; inhibition, % at 10 µM; 330,000 tested, 0.44% active; AID 485275; S. cerevisiae Candida pump triplex, Nile Red efflux;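 active = plate passing quality check with inhibition over a set limit, or well fluorescence over plate mean plus 4 SD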;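 note: Nile Red retained in pooled yeast measured as flow cytometry median fluorescence; higher means more Nile Red kept so more efflux inhibition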
MLLE-PAM2 inh: blocks PAM2 peptide binding to the PABP1 MLLE domain. P11940. GST-MLLE / FITC-PAM2 fluorescence polarization. inhibition, % at 20 µM. 360,000 tested, 0.36% active; in the data active = inhibition above about 35%, passing the limit was not always enough
Each line names hits and unclear results; the compound was inactive in the other large screens. An excerpt weighted towards active compounds, which were near 4.7% of everything screened. Unless noted, the rule behind the calls is not given here.

Cc1ccc(-c2ccc(CCC(=O)O)n2NC(=O)c2ccco2)cc1	ALR inh 92
O=C(COC(=O)COc1ccc(Br)cc1)NCc1ccccc1	none (no result: eIF4H inh, PABP FP inh, SUMO HTRF inh)
Cc1ccccc1NC(=O)CC(=O)Nc1ccccc1C	none
CC(=O)Nc1cccc(-c2cn3ccc(C)cc3n2)c1	ALR inh inconclusive
Cc1c(C(=O)N(C)CCCCN2CCOCC2)oc2c(F)cccc12	none
COc1ccc(NC(=O)C2CCN(C(=O)c3cccs3)CC2)cc1	none
Cc1ccccc1-n1c(-c2ccc(Cl)cc2)cnc1SCC(=O)NC1CCS(=O)(=O)C1 (stereo not given)	none
O=C1NCCCC2c3c(cc(Br)c(O)c3Br)OC12N1CCOCC1 (stereo not given)	ALR inh 94
CS(=O)(=O)c1ccc(C(=O)OCC(=O)NC(=O)Cc2ccccc2)cc1	none (no result: eIF4H inh, PABP FP inh, SUMO HTRF inh)
OC(COCc1ccccc1)COCc1ccccc1	none (no result: eIF4H inh, PABP FP inh, ALR inh, SUMO HTRF inh, Efflux pump mplx)
C[C@@H]1CN([C@@H](C)CO)C(=O)CCCn2nncc2CO[C@@H]1CN(C)C(=O)OCc1ccccc1	none (no result: eIF4H inh, PABP FP inh, ALR inh, SUMO HTRF inh, Efflux pump mplx)
CN(C)CCNc1ncnc2c1ncn2[C@H]1CN(Cc2ccc(-c3ccccc3)cc2)C[C@@H](CO)O1	none (no result: eIF4H inh, PABP FP inh, ALR inh, SUMO HTRF inh, Efflux pump mplx)
O=C1C(Cl)=C(N2CCN(Cc3ccccc3)CC2)C(=O)N1c1ccccc1	eIF4H inh inconclusive, PABP FP inh 65.7
Cc1c([C@H]2[C@@H](CC#N)C2(C)C)c2ccccc2n1C	ALR inh 97
OCC(O)CNC(=S)NC1CCCCC1 (stereo not given)	MLLE-PAM2 inh 42.4
COc1ccc(-c2cc(N)n(S(=O)(=O)c3ccc(C)cc3)n2)c(OC)c1	ALR inh 99
COC(=O)C(C(=O)OC)C(c1ccccc1)C(C(=O)c1ccccc1)[N+](=O)[O-] (stereo not given)	none
COc1cc(Nc2c3ccccc3nc3ccccc23)cc(OC)c1OC	ALR inh 94
CCOc1cccc(/C=C(/C#N)c2nc3ccccc3[nH]2)c1OCC(=O)O	ALR inh 97.8
O=C(O)CCc1ccc(-c2cccs2)n1NC(=O)c1ccccc1Br	ALR inh 99
O=C(CNc1ccc2ccccc2c1)N/N=C/c1ccc(OC(=O)/C=C/c2ccco2)cc1	eIF4H inh 71, PABP FP inh active
CC(C)(C)c1ccc(C(=O)NC2CCS(=O)(=O)C2)cc1 (stereo not given)	none (no result: ALR inh)
CCC(=O)/C=C1/Sc2ccccc2N1CC	none (no result: ALR inh)
O=C(Nc1ccncc1)c1ccc2ncsc2c1	ALR inh 98.3 (no result: eIF4H inh, PABP FP inh, SUMO HTRF inh)
O=C(CCN1C(=O)/C(=C/c2cccc(Br)c2)SC1=S)NNC(=O)c1cccnc1	none
COc1cc2cc3c(N)c(C(=O)Nc4sc(C)c(C)c4C#N)sc3nc2cc1OC	eIF4H inh 88.7, PABP FP inh 70.7
Cc1cc(C)nc(S/C=C/C(=O)c2ccccc2F)n1	MLLE-PAM2 inh 42
Cn1cc(-c2csc(C(O)c3ccc(F)c(F)c3)n2)cn1 (stereo not given)	none (no result: eIF4H inh, PABP FP inh, ALR inh, SUMO HTRF inh, Efflux pump mplx)
Cc1ccn2cc(-c3cccc([N+](=O)[O-])c3)nc2c1	ALR inh 91
CC(=O)c1c(C)[nH]c(C(=O)OCC(=O)Nc2ccc([N+](=O)[O-])cc2Cl)c1C	PABP FP inh 62 (no result: ALR inh)
COc1ccc(Cl)cc1N1C(=NC(=O)C2CCCO2)SC2CS(=O)(=O)CC21 (stereo not given)	none
CN1CCc2c(sc(NC(=O)c3ccco3)c2C(N)=O)C1	none
Cc1nc(SCc2cccc(F)c2)[nH]c(=O)c1C#N	ALR inh 83.7
COc1cc(/C=C/C(=O)OC2CC3CCC2(C)C3(C)C)ccc1O (stereo not given)	ALR inh inconclusive
COC(=O)C1=CO[C@@H](O[C@@H]2O[C@H](CO)[C@@H](O)[C@H](O)[C@H]2O)C2C1CC(O)O[C@H]2C (stereo not given in full)	none (no result: eIF4H inh, PABP FP inh, SUMO HTRF inh)
Cc1nc(N)sc1-c1csc(Nc2cccc(C(=O)O)c2)n1	eIF4H inh 85.1, PABP FP inh 52.6
C/C(=N\NC(=O)c1cc(Br)ccc1O)c1ccccn1	ALR inh 85
CCOC(=O)C(=NC1CCS(=O)(=O)C1)NNc1cc(Cl)ccc1Cl (stereo not given)	ALR inh inconclusive
N#CC1=C(S)N(c2ccccc2)C(c2ccc(-c3ccc(Cl)c(Cl)c3)o2)NC1=O (stereo not given)	none (no result: ALR inh)
COc1ccccc1N1CCN(C(=O)CSc2nnnn2C2CC2)CC1	none (no result: eIF4H inh, PABP FP inh, ALR inh, SUMO HTRF inh, Efflux pump mplx)
CC(C)n1c(CNC(=O)c2ccccc2F)nnc1SCC(=O)c1ccc(F)cc1	none (no result: eIF4H inh, PABP FP inh, ALR inh, SUMO HTRF inh, Efflux pump mplx)
Clc1cccc(-c2nc3c4ccccc4ccn3c2Cc2ccsc2)c1	none (no result: eIF4H inh, PABP FP inh, ALR inh, SUMO HTRF inh, Efflux pump mplx)
COc1ccc(S(=O)(=O)N2CCN(C(=O)CC3CC4CCC3C4)CC2)cc1 (stereo not given)	none (no result: eIF4H inh, PABP FP inh, SUMO HTRF inh)
C=CCc1c(O)nc(SCC(=O)c2ccccc2)[nH]c1=O	ALR inh 99
CCCn1c(SCC(=O)NC(=O)NCc2ccco2)n[nH]c1=O	eIF4H inh 74, PABP FP inh 36 (no result: ALR inh, Efflux pump mplx, MLLE-PAM2 inh)
COc1ccc(S(=O)(=O)N2CCN(C(=O)c3cc(C)nc4ccccc34)CC2)cc1OC	none (no result: eIF4H inh, PABP FP inh, SUMO HTRF inh)
Cc1ccc(Nc2c(-c3ccc(C)o3)nc3ncccn23)cc1	none (no result: ALR inh)
O=C(Nc1cccs1)Nc1c(F)cc(F)cc1Br	ALR inh 96
O=C1C(Nc2ccccc2)=C2CCCC=C2N1c1ccccc1	ALR inh 102
O=C(NCc1cccnc1)c1ccc(COc2ccccc2Br)cc1	none
Cc1nc2sccn2c(=O)c1S(=O)(=O)Nc1ccc(N2CCN(C)CC2)cc1	ALR inh 97
O=C(Nc1ccc(F)cc1)C1C(c2ccccc2)C1(Cl)Cl (stereo not given)	none
COc1ccc(OC)c(NC(=O)CS(=O)(=O)Cc2nc(-c3ccccc3C)oc2C)c1	none
COc1ccc(-c2nc(CS(=O)CC(=O)NCc3ccc4c(c3)OCO4)c(C)o2)cc1 (stereo not given)	ALR inh 98.9
COc1cc(/C=C/C(=O)O)cc(S(=O)(=O)Nc2ccc(S(=O)(=O)N3CCCCC3)cc2)c1OC	none (no result: eIF4H inh, PABP FP inh, ALR inh, SUMO HTRF inh, Efflux pump mplx)
Cc1ccc(Sc2nc(-c3ccccc3)nnc2C(F)(F)F)cc1	ALR inh 98
CCN(CC)c1ccc(Nc2nc(Cl)ncc2Br)cc1	ALR inh 98.9
O=C(Nc1nc2c(s1)COc1ccccc1-2)c1cccs1	ALR inh 96
CC(=O)Nc1ccc(-c2csc(N/N=C(/C)c3ccccc3)n2)cc1	ALR inh 99
O=C(NCCCO)c1ccc2nc(-c3ccco3)c(-c3ccco3)nc2c1	SUMO HTRF inh inconclusive (no result: ALR inh, Efflux pump mplx)
Cc1onc(-c2ccccc2Cl)c1C(=O)NCc1ccco1	eIF4H inh 95, PABP FP inh 75
O=C(NN=C1CCCCC1)c1cc(-c2ccccc2)n[nH]1	none
Cc1nc(C)c(-c2csc(Nc3cccnc3)n2)s1	ALR inh 89.4
CCOC(=O)c1cc2c(=O)n3ccccc3nc2n(Cc2ccco2)c1=NC(=O)c1ccccc1OCC	eIF4H inh 90, ALR inh 90
CCc1nc2c(OCCn3cccc3)cccn2c1N(C)C(=O)c1ccccc1F	none (no result: eIF4H inh, PABP FP inh, ALR inh, SUMO HTRF inh, Efflux pump mplx)
COc1ccc(OC)c(NC(=O)C2(C)CCN2C(=O)C2(c3ccccc3)CCCC2)c1 (stereo not given)	none (no result: eIF4H inh, PABP FP inh, ALR inh, SUMO HTRF inh, Efflux pump mplx)
COC(=O)CCCCCN1C(=O)NC(C2CC2)C(C(=O)OCc2ccccc2)=C1C (stereo not given)	none (no result: eIF4H inh, PABP FP inh, SUMO HTRF inh)
COc1ccc(-c2cnc3c(NC=O)cc(-c4cccc(NS(C)(=O)=O)c4)cn23)cc1OC	none (no result: eIF4H inh, PABP FP inh, ALR inh, SUMO HTRF inh, Efflux pump mplx)
COc1cc(/C=C2\SC(=S)N(NC(=O)c3ccc(O)c(OC)c3)C2=O)ccc1O	none (no result: ALR inh)

Screening results from PubChem.
